Shown are actives, neighbours in structure and some others; about 21% of the full set was active somewhere.
CHX counter: Cycloheximide Counterscreen for Small Molecule Inhibitors of Shiga Toxin | max response, % | 300,000 compounds, 12% hits | cell reporter, cycloheximide protein synthesis inhibition counterscreen; in the data active = max response mostly above about 13%, no sharp cut-off; inactive = mostly below about 14%; also: read at 38.3 µM for the half of the compounds with a filed dose
Pf growth 48h: Primary qHTS for delayed death inhibitors of the malarial parasite plastid, 48 hour incubation; P. falciparum luciferase growth in erythrocytes, 48 h; Potency, µM (top dose mostly 28.7 µM), most hits filed as inhibitors; 310,000 compounds, 5.9% hits
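Luciferase-expressing parasites in RBCs, 2% Hct / 0.1% parasitemia final; RPMI 1640 + 0.5% Albumax; 37 C, 5% CO2, one generation; luminescence read-out, lower signal = inhibition.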
NS1 function inh: qHTS Assay for Inhibitors of Influenza NS1 Protein Function. AID 2326, 2010. 270,000 compounds, 0.4% hits. Potency, µM (titrated, usually from 46.1 µM); calls by dose curve; also: actives are rising curves; nearly all actives have a fitted effect of over 50% in size
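Compounds were scored for reversing the slow growth caused by influenza A NS1 in S. cerevisiae, measured by optical density at 600 nm. Assay medium contained 2% galactose at pH 6.0; NS1-free yeast of the same strain were the positive control.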
Shiga inhibitor: A qHTS for Small Molecule Inhibitors of Shiga Toxin; 290,000 compounds, 9.2% hits; AID 2315, 2010; inhibition, % at 38.7 µM; Vero cells, Shiga toxin protein synthesis inhibition reporter; in the data active = inhibition mostly above about 28%, no sharp cut-off; inactive = mostly below about 43%
Pf growth 96h: Primary qHTS for delayed death inhibitors of the malarial parasite plastid, 96 hour incubation; P. falciparum luciferase reporter growth, 96 h; Potency, µM (doses to about 28.7 µM), usual class: inhibitors; 320,000 compounds, 6.9% hits
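Parasite growth measured via integrated firefly luciferase reporter in P. falciparum. Infected erythrocytes at 2% hematocrit, 0.05% parasitemia final were treated 96 hours at 37 C under 5% CO2, and luminescence was read.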
Hits are given with their value. Unless noted, calls follow the shape of the dose curve; as a rule, active = well fitted inhibition curve with a large enough effect; inconclusive = small, poorly fitted or top-dose-only effect, or another doubt; inactive = no such curve, though single readings can be large or run the other way.

What do the screens show for `O=C(CNC(=S)N(Cc1ccccc1Cl)C1CCCC1)NCCN1CCOCC1`?
CHX counter: inactive; Pf growth 48h: 10µM; Shiga inhibitor: inactive; Pf growth 96h: inactive

How did CSc1nc2ccc(NC(=O)c3c(-c4ccccc4)noc3C)cc2s1 do in these assays?
CHX counter: inactive; Pf growth 48h: inactive; NS1 function inh: inactive; Shiga inhibitor: inactive; Pf growth 96h: inactive

Results for COc1ccc(OC)c(CC(=O)NC(c2ccccc2)c2ccccc2)c1 ?
CHX counter: inactive; Pf growth 48h: inconclusive; NS1 function inh: inactive; Shiga inhibitor: inactive; Pf growth 96h: 6.57µM

How did O=C(COc1cccnc1[N+](=O)[O-])NCc1ccc(F)cc1 do in these assays?
CHX counter: inactive; Pf growth 48h: inactive; NS1 function inh: inactive; Shiga inhibitor: inactive; Pf growth 96h: inactive

How did O=C(NCCCc1ccncc1)C1CCC(=O)N(Cc2ccc(Cl)cc2)C1 (stereo not given) do in these assays?
CHX counter: inactive; Pf growth 48h: inactive; NS1 function inh: inactive; Shiga inhibitor: inactive; Pf growth 96h: 10.4µM

Results for CC(C)OCCCN1C=C2C(=O)C(C)(OC(=O)CCc3ccccc3)C(=O)C=C2C=C1c1ccc(C#N)cc1 (stereo not given) ?
CHX counter: inactive; Pf growth 48h: 10.4µM; NS1 function inh: inactive; Shiga inhibitor: inactive; Pf growth 96h: inconclusive

What do the screens show for `O=C(CCN1C(=O)/C(=C/c2ccccc2Cl)SC1=S)N1CCOCC1`?
CHX counter: inactive; Pf growth 48h: 13µM; NS1 function inh: inconclusive; Shiga inhibitor: inactive; Pf growth 96h: inconclusive

Results for N#CC1=C(N)Oc2n[nH]c(-c3ccccc3)c2C12C(=O)Nc1ccccc12 (stereo not given) ?
CHX counter: inactive; Pf growth 48h: inactive; NS1 function inh: inactive; Shiga inhibitor: inactive; Pf growth 96h: inactive

What do the screens show for `c1ccc(OCCCc2nc(-c3ccncc3)no2)cc1`?
CHX counter: inactive; Pf growth 48h: inactive; NS1 function inh: inactive; Shiga inhibitor: inactive; Pf growth 96h: inactive

What do the screens show for `CN(Cc1ccccc1)CC(O)COc1ccc(CNCc2cccnc2)cc1` (stereo not given)?
CHX counter: inactive; Pf growth 48h: 9.3µM; NS1 function inh: inactive; Shiga inhibitor: inactive; Pf growth 96h: 8.3µM

Results for Cc1nc(NC(=O)c2ccccc2)sc1Cc1ccc2c(c1)OCO2 ?
CHX counter: 68; Pf growth 48h: inactive; NS1 function inh: inactive; Shiga inhibitor: 25; Pf growth 96h: inactive

What do the screens show for `O=S(=O)(Nc1nc2ccccc2nc1N1CCc2ccccc2C1)c1ccc(Br)cc1`?
CHX counter: 44; Pf growth 48h: inactive; NS1 function inh: inactive; Shiga inhibitor: 33; Pf growth 96h: inactive

What do the screens show for `COc1ccc(CCC(=O)OCC(=O)Nc2ccccc2)cc1`?
CHX counter: 20.4; Pf growth 48h: inactive; NS1 function inh: inactive; Shiga inhibitor: inactive; Pf growth 96h: inactive

Results for COc1ccccc1N(C)S(=O)(=O)c1ccc(C(=O)N(C)Cc2ccc(OC(F)F)cc2)cc1 ?
Pf growth 48h: 12µM; Pf growth 96h: inconclusive

Results for O=C(CSc1nnc2ccccn12)c1ccc(Cl)cc1 ?
CHX counter: 45; Pf growth 48h: inactive; Shiga inhibitor: 124; Pf growth 96h: inactive

Results for COc1ccc(OC)c(N(CC(=O)NC2CCCC2)S(=O)(=O)c2ccc(OC)c(OC)c2)c1 ?
CHX counter: inactive; Pf growth 48h: inconclusive; NS1 function inh: inactive; Shiga inhibitor: inactive; Pf growth 96h: 5.86µM

How did CCOc1cc(NC(=O)c2ccco2)c(OCC)cc1NC(=O)Cc1ccc(OC)c(OC)c1 do in these assays?
CHX counter: inactive; Pf growth 48h: inconclusive; NS1 function inh: inactive; Shiga inhibitor: inactive; Pf growth 96h: inactive

How did Cc1nc2ccc(Cl)cc2c(=O)n1-c1ccc([N+](=O)[O-])cc1 do in these assays?
CHX counter: inactive; Pf growth 48h: inactive; NS1 function inh: inactive; Shiga inhibitor: inactive; Pf growth 96h: inactive

Results for Cc1c(C(=O)NCCc2ccccc2)oc2ccccc12 ?
CHX counter: 29; Pf growth 48h: inactive; NS1 function inh: inactive; Shiga inhibitor: 75; Pf growth 96h: inactive

What do the screens show for `Cc1ccccc1Cn1nc(C)c(NC(=O)c2cc(CC(C)C)on2)c1C`?
CHX counter: inactive; Pf growth 48h: inactive; NS1 function inh: inactive; Shiga inhibitor: inactive; Pf growth 96h: inactive

What do the screens show for `O=C(NCC1CCCCC1)C12CN(Cc3ccccc3)CC1C(c1cccc([N+](=O)[O-])c1)=NO2` (stereo not given)?
CHX counter: inactive; Pf growth 48h: 1.7µM; NS1 function inh: inactive; Shiga inhibitor: inactive; Pf growth 96h: inconclusive

Results for Cc1ccc(O)c(C2=Nc3ccccc3C2(C)C)c1 ?
CHX counter: 49; Pf growth 48h: inactive; NS1 function inh: inactive; Shiga inhibitor: 89; Pf growth 96h: inactive

What do the screens show for `O=C(c1cc2c(s1)CCCCC2)N1CCN(c2ncccn2)CC1`?
CHX counter: inactive; Pf growth 48h: inactive; NS1 function inh: inactive; Shiga inhibitor: inactive

Results for O=C(CCCCCCC(=O)Nc1ccccc1)NO ?
Pf growth 48h: 0.21µM; Pf growth 96h: 0.13µM

What do the screens show for `CCC(C)c1ccc(C(CC)NC(=O)C2CCCO2)cc1` (stereo not given)?
CHX counter: inactive; Pf growth 48h: inconclusive; NS1 function inh: inactive; Shiga inhibitor: inactive; Pf growth 96h: inactive

What do the screens show for `Cc1ccc(S(=O)(=O)N/N=C/c2ccccc2O)cc1[N+](=O)[O-]`?
CHX counter: 38.7; Pf growth 48h: inactive; Shiga inhibitor: 69.0; Pf growth 96h: inactive

What do the screens show for `CSc1ccccc1NC(=O)COc1ccc(Cl)cc1C`?
CHX counter: 40.2; Pf growth 48h: inactive; NS1 function inh: inactive; Shiga inhibitor: 48.4; Pf growth 96h: inactive

What do the screens show for `COc1ccccc1OCc1ccc(C(=O)NN)cc1`?
CHX counter: inactive; NS1 function inh: inconclusive; Shiga inhibitor: inactive; Pf growth 96h: inactive

Results for CC(NC(=O)c1ccco1)C(=O)OCC(=O)c1ccc(Cl)s1 (stereo not given) ?
CHX counter: inactive; Pf growth 48h: inactive; Shiga inhibitor: inactive; Pf growth 96h: inactive

What do the screens show for `N/C(=N\O)c1ccccc1N1CCCCC1`?
CHX counter: inactive; Pf growth 48h: inactive; NS1 function inh: inactive; Shiga inhibitor: inactive; Pf growth 96h: inconclusive

What do the screens show for `CC(Sc1nc2cc([N+](=O)[O-])ccc2n1-c1ccc(F)cc1)C(=O)NCc1ccc2c(c1)OCO2` (stereo not given)?
CHX counter: inactive; Pf growth 48h: inconclusive; NS1 function inh: inconclusive; Shiga inhibitor: inactive; Pf growth 96h: 1.7µM

Results for O=C(Nc1ccc2nsnc2c1)c1cccs1 ?
CHX counter: 30; Pf growth 48h: inactive; NS1 function inh: inactive; Shiga inhibitor: inactive; Pf growth 96h: inactive

How did Cc1cccc(C)c1NC(=O)CSC(=O)c1sc2ccccc2c1Cl do in these assays?
CHX counter: inactive; Pf growth 48h: inactive; NS1 function inh: inactive; Shiga inhibitor: inactive; Pf growth 96h: inactive

Results for CC(=O)Nc1ccccc1 ?
Pf growth 48h: inactive; Pf growth 96h: inconclusive

What do the screens show for `Cc1ccc(OCc2cc(C(=O)N3CCc4sccc4C3)no2)cc1C`?
CHX counter: inactive; Pf growth 48h: inactive; NS1 function inh: inactive; Shiga inhibitor: inactive; Pf growth 96h: inconclusive

What do the screens show for `CN(CC(=O)Nc1ccccc1Br)C(=O)CCSc1ccc(F)cc1`?
Pf growth 48h: inconclusive; Pf growth 96h: inactive

How did COc1ccc(NC(=O)N2CCNC(=O)C2CC(=O)Nc2ccc(F)cc2)cc1 (stereo not given) do in these assays?
CHX counter: inactive; Pf growth 48h: inactive; NS1 function inh: inactive; Shiga inhibitor: inactive; Pf growth 96h: inactive

Source: PubChem
